Measured values published in PubChem BioAssay AID1159580 (chemical genetic matrix, 2015).
“And” between values parts separate entries of the source, which are not always exact repeats. Equal entries are not always repeated. The campaign covered roughly 5,500 compounds. About 2,000 (36%) were called active. Inconclusive results (about 18%) are left out. Cut-off read from the data, not from the text of the source: active = normalized growth mostly below about 0.91 (no sharp cut-off); inconclusive = no clear call, values can overlap the other calls; inactive = mostly above about 0.92. Some of the results follow.

Assay: chemical genetic growth profiling, strain panel (AID 1159580);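 note: tested at 20 µM; growth read once vehicle control cultures reached saturation at 30 °C; 1 = growth at the plate median or of vehicle wells; lower values mean less growth of the strain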
Conditions: S. cerevisiae deletion strains, growth OD

Measured: normalized growth

C[C@@H](CO)NC(=O)C1C=C2c3cccc4[nH]cc(c34)C[C@H]2N(C)C1 (stereo partly specified)
inactive: locus YAL013W, strain DEP1, active compounds read low 1.02 | locus YAL021C, strain ccr4, active compounds read low 1.01 | locus YAL026C, strain drs2, active compounds read low 0.989 | locus YAL030W, strain snc1, active compounds read low 1.03 | locus YBL061C, strain skt5, active compounds read low 1.02 | locus YBR009C, strain hhf1, active compounds read low 0.979 | locus YBR021W, strain FUR4, active compounds read low 0.963 | locus YBR023C, strain chs3, active compounds read low 1.01 | locus YBR171W, strain sec66, active compounds read low 1.02 | locus YBR229C, strain ROT2, active compounds read low 0.997 | locus YBR231C, strain swc5, active compounds read low 1.02 | locus YBR279W, strain paf1, active compounds read low 1 | locus YCL011C, strain gbp2, active compounds read low 0.991 | locus YCL016C, strain dcc1, active compounds read low 0.955 | locus YCL029C, strain bik1, active compounds read low 0.986 | locus YCL069W, strain vba3, active compounds read low 1.01 | locus YCR088W, strain abp1, active compounds read low 1.01 | locus YDL005C, strain med2, active compounds read low 1.02 | locus YDL035C, strain GPR1, active compounds read low 1.03 | locus YDL040C, strain nat1, active compounds read low 1.01 | locus YDL074C, strain BRE1, active compounds read low 1.08 | locus YDL101C, strain DUN1, active compounds read low 0.996 | locus YDL134C, strain PPH21, active compounds read low 0.995 | locus YDL185W, strain tfp1, active compounds read low 0.983 | locus YDL192W, strain arf1, active compounds read low 0.994 | locus YDR001C, strain nth1, active compounds read low 1 | locus YDR069C, strain doa4, active compounds read low 1.04 | locus YDR101C, strain arx1, active compounds read low 0.997 | locus YDR137W, strain rgp1, active compounds read low 0.984 | locus YDR150W, strain NUM1, active compounds read low 0.987 | locus YDR159W, strain sac3, active compounds read low 0.937 | locus YDR162C, strain NBP2, active compounds read low 1.02 | locus YDR195W, strain ref2 1.01 | locus YDR297W, strain sur2, active compounds read low 1.03 | locus YDR318W, strain mcm21, active compounds read low 0.994 | locus YDR334W, strain swr1, active compounds read low 1 | locus YDR335W, strain msn5, active compounds read low 1.01 | locus YDR388W, active compounds read low 0.998 | locus YDR392W, strain spt3, active compounds read low 0.942 | locus YDR502C, strain sam2, active compounds read low 0.996 | locus YEL003W, strain gim4, active compounds read low 1.03 | locus YEL037C, strain rad23, active compounds read low 1.01 | locus YEL061C, strain CIN8 (second series), active compounds read low 1 | locus YEL061C, strain CIN8, active compounds read low 1.01 | locus YER015W, strain faa2, active compounds read low 1.01 | locus YER016W, strain bim1, active compounds read low 0.994 | locus YER110C, active compounds read low 0.99 | locus YER111C, strain swi4, active compounds read low 1 | locus YER155C, strain BEM2 (second series), active compounds read low 1.08 | locus YER155C, strain BEM2, active compounds read low 1 | locus YER167W, strain BCK2, active compounds read low 0.99 | locus YFR010W, strain ubp6, active compounds read low 1.01 | locus YGL078C, strain dbp3, active compounds read low 0.995 | locus YGL086W, strain mad1, active compounds read low 0.987 | locus YGL167C, strain pmr1, active compounds read low 1.03 | locus YGL173C, strain kem1, active compounds read low 1.04 | locus YGL227W, strain vid30, active compounds read low 1.01 | locus YGL240W, strain doc1, active compounds read low 1.04 | locus YGL248W, strain PDE1, active compounds read low 0.993 | locus YGL253W, strain hxk2, active compounds read low 0.985 | locus YGR078C, strain PAC10, active compounds read low 1.03 | locus YGR135W, strain pre9, active compounds read low 1.01 | locus YGR229C, strain SMI1, active compounds read low 1.06 | locus YGR252W, strain gcn5, active compounds read low 0.977 | locus YHR013C, strain ard1, active compounds read low 1 | locus YHR027C, strain rpn1, active compounds read low 1.01 | locus YHR030C, strain SLT2, active compounds read low 0.991 and 1.04 | locus YHR079C, strain IRE1 (second series), active compounds read low 0.991 | locus YHR079C, strain IRE1, active compounds read low 1.04 | locus YHR094C, strain hxt1, active compounds read low 0.991 | locus YHR129C, strain ARP1, active compounds read low 0.999 | locus YHR142W, strain chs7, active compounds read low 0.99 | locus YHR200W, strain rpn10, active compounds read low 0.988 | locus YIL066C, strain RNR3, active compounds read low 1 | locus YIL073C, strain SPO22, active compounds read low 0.949 | locus YIL125W, strain kgd1, active compounds read low 0.99 | locus YIR030C, strain dcg1, active compounds read low 0.994 | locus YJL092W, strain hpr5, active compounds read low 1.03 | locus YJL095W, strain BCK1 (second series), active compounds read low 1.03 | locus YJL095W, strain BCK1, active compounds read low 1.05 and 1.04 | locus YJL115W, strain asf1, active compounds read low 1.01 | locus YJL129C, strain trk1, active compounds read low 1.02 | locus YJL134W, strain LCB3, active compounds read low 0.997 | locus YJL154C, strain vps35, active compounds read low 1.01 | locus YJL164C, strain tpk1, active compounds read low 0.989 | locus YJL166W, strain qcr8, active compounds read low 1.03 | locus YJL168C, strain set2, active compounds read low 0.998 | locus YJL187C, strain SWE1 (second series), active compounds read low 1 | locus YJL187C, strain SWE1, active compounds read low 1.02 | locus YJR043C, strain POL32, active compounds read low 0.995 | locus YJR066W, strain TOR1, active compounds read low 1.01
